Results on 8 molecules are retold here after PubChem BioAssay (NCI).

Molecules are shown by their SMILES. Compounds without any hit were thinned out: in the full panel of roughly 83,000, 20% have a hit.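 Single-dose data. Exposure time 48 hours. Values below 10 considered active.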 Values without a mark were called inactive. Activity calls are given as the source filed them.

What all share (experiment): NCI-60 one-dose screen, 48 h (100 = growth as untreated, 0 = no growth, -100 = all killed)
Holding throughout (conditions): 10 µM unless noted

Test [1] relates to DU-145 prostate.
Test [2] deals with K-562 leukemia.
Test [3] deals with MALME-3M melanoma.
Test [4] relates to MDA-MB-231 breast.
In test [5] the test system is RXF 393 renal.
Test [6] relates to SF-268 CNS.
In test [7] the test system is SF-295 CNS.
Test [8] has as its system SF-539 CNS.
Test [9] relates to UACC-257 melanoma.
The subject of test [10] is M14 melanoma.
Test [11] has as its system HCT-15 colon.
Test [12] deals with HT29 colon.
The test system of test [13] is SNB-75 CNS.
Test [14] relates to SNB-19 CNS.
The subject of test [15] is U251 CNS.
Test [16] deals with PC-3 prostate.
The test system of test [17] is SK-MEL-5 melanoma.
In test [18] the test system is UACC-62 melanoma.
Test [19] concerns LOX IMVI melanoma.
For test [20], the system named is SK-MEL-28 melanoma.

Take `S=c1nc(-c2ccccc2)oc(=NC2CCCCC2)n1C1CCCCC1`: the growth in test [1] is 13.4%; in test [2], -42.6% (active); in [3], 94.9%; in test [4] it was 81.8%; in [5] it was 81.5%; in [6], 34.1%. The growth in test [7] was 2.95% (active); in [8], 65.2%; in [9], 95%; in test [10] it was 84.8%; in [11], 16.1%; in [12], 49.5%. Further, the growth in test [13] is 68.2%; in test [14], 28.7%; in test [15] it was 18.8%; in test [16] it was 3.69% (active); in test [17], 66.1%; in [18], 70.9%. The figures for the growth in [19] and in test [20] were 30.1% and 107%, respectively.
Take `Cc1ccc(C(CC(=O)O)c2c(C)[nH][nH]c2=O)cc1` (stereo not given): the growth was 106% in [1]; 90.8% in test [2]; 99.4% in test [3]; -33.1% (active) in test [4]; 102% in [5]; 94.9% in test [6]. Further, the growth in test [7] is 102%; in test [8] it was 97%; in test [9], 104%; in test [10] it was 96.7%; in [11] it was 103%; in test [12], 113%. Besides, the growth in test [13] is 92.9%; in test [14], 98.5%; in test [15], 96.4%; in test [16], 105%; in [17], 102%; in test [18] it was 96.1%. Moreover, the growth in test [19] was 95.5%; in test [20], 110%.
`CNc1ccc(Nc2cccc(C)c2)c2c1C(=O)c1ccccc1C2=O`: the growth was 85% in test [1]; 92.7% in [2]; 147% in test [3]; 96.1% in [4]; 93.4% in test [5]; 87.5% in [6]. Besides, the growth in test [7] is 146%; in test [8], 99%; in test [9], 107%; in test [10] it was 122%; in test [11], 85.1%; in test [12], 96.6%. Further, the growth in [13] was 96.3%; in [14], 99.6%; in test [15], 95.4%; in [16], 95%; in [17], 91%; in test [18], 64.9%. Further, the growth was 81.5% in test [19] and 114% in test [20].
Consider `CN1CCN(c2ccc(-c3cc4c(Nc5ccc(F)c(Cl)c5)ncnn4c3)cn2)CC1`, for which the growth is 58.1% in test [1]; 11.7% in test [2]; 50.3% in [3]; 77.3% in test [4]; 101% in [5]; 98.7% in test [6]. Besides, the growth was 103% in [7]; 68% in test [8]; 105% in test [9]; 83.8% in test [10]; 7.04% (active) in test [11]; 16.1% in test [12]. The growth in test [13] is 72%; in test [14], 96.2%; in test [15], 82.5%; in test [16], 94.2%; in test [17], 100%; in test [18], 106%. Further, the growth in [19] is 85.2%; in [20] it was 87.6%.
With `CCOC(=O)Cn1c(=O)c2c(c3ccccc3n2C)n2nnc(-c3ccccc3)c12`, the growth was 111% in test [1]; 84.8% in test [2]; 118% in test [3]; 103% in test [4]; 108% in test [5]; 95.2% in test [6]. The growth in [7] was 110%; in test [8], 102%; in test [9] it was 102%; in test [10], 97.6%; in test [11], 112%; in test [12] it was 100%. Also, the growth in [13] is 94.2%; in test [14] it was 104%; in test [15], 107%; in test [16], 103%; in test [17] it was 98.4%; in [18], 102%. Further, the growth in [19] was 91.1%; in [20] it was 107%.
As for `CCCCOc1ccc(/C=N/NC(N)=S)cc1`, the growth was 95.6% in [1]; 65% in test [2]; 90.2% in [3]; 55.7% in test [4]; 85.7% in test [5]; 88.7% in test [6]. The growth in [7] is 96.9%; in [8], 78.9%; in test [9], 78.4%; in [10], 78%; in test [11], 55.7%; in [12], 61.5%. Moreover, the growth is 72.9% in test [13]; 89.8% in [14]; 89.9% in test [15]; 81% in test [16]; 95.7% in [17]; 75.5% in test [18]. In addition, the growth in [19] is 94.2%; in [20], 96.5%.
Consider `Cc1ccc(C(=O)NCCNc2nccc(-c3c(-c4cccc(F)c4)nc4sccn34)n2)cc1`, for which the growth in test [1] was 62.9%; in [2] it was 48.7%; in test [3], 47.3%; in test [4] it was 72.5%; in test [5] it was 39.9%; in test [6] it was 60%. Further, the growth in test [7] is 62.5%; in test [8], 90.1%; in test [9], 75.1%; in [10], 44%; in test [11], 38.9%; in test [12], 35.9%. Also, the growth in test [13] is -1.5% (active); in test [14], 69.5%; in test [15], 62%; in test [16] it was 56.2%; in test [17], 37.6%; in test [18] it was 23.7%. The growth in [19] was 39.4%; in test [20], 65%.
`COc1cc(/C=C/c2ccccc2)cc(OC)c1`: the growth in [1] is 94.3%; in [2], 93%; in test [3], 105%; in [4], 91%; in test [5], 118%; in [6] it was 92.7%. Moreover, the growth was 95.7% in [7]; 93.1% in [8]; 103% in test [9]; 101% in [10]; 91% in test [11]; 90.4% in [12]. In addition, the growth was 93.1% in test [13]; 98.7% in [14]; 84.1% in [15]; 94.6% in [16]; 96.5% in [17]; 83.4% in test [18]. Moreover, the growth was 84.8% in test [19] and 111% in test [20].
